# Assay results: the supplement of paper PMC11001985
# Compound: C#CCNC(=O)CCSSCCC(=O)NCCc1ccc(C=O)c(C=O)c1
# Experiment: lysine labeling ratio R10:1 (500 µM / 50 µM probe), SILAC-ABPP in living cells; higher = lower intrinsic lysine reactivity toward the probe, active = 2 or less
# Conditions: HeLa; probe concentrations 500 vs 50 µM
# In short: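 Each lysine carries an R value: the filtered median of MS1 peptide ratios of high probe to low probe, with the median then taken over forward and reverse replicates. These came from living SILAC light and heavy HeLa cells in PBS at room temperature labelled with an alkyne-tagged, disulfide-linked lysine probe at 500 µM or 50 µM, in forward and reverse swaps. The lysates were mixed, clicked to biotin-azide, trypsin-digested, captured on neutravidin, released by DTT, alkylated and run by LC-MS/MS on a TIMS-TOF Pro. The highest value allowed is 20.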
# Chain of UniProt Q15149 (Q15149 whole entry): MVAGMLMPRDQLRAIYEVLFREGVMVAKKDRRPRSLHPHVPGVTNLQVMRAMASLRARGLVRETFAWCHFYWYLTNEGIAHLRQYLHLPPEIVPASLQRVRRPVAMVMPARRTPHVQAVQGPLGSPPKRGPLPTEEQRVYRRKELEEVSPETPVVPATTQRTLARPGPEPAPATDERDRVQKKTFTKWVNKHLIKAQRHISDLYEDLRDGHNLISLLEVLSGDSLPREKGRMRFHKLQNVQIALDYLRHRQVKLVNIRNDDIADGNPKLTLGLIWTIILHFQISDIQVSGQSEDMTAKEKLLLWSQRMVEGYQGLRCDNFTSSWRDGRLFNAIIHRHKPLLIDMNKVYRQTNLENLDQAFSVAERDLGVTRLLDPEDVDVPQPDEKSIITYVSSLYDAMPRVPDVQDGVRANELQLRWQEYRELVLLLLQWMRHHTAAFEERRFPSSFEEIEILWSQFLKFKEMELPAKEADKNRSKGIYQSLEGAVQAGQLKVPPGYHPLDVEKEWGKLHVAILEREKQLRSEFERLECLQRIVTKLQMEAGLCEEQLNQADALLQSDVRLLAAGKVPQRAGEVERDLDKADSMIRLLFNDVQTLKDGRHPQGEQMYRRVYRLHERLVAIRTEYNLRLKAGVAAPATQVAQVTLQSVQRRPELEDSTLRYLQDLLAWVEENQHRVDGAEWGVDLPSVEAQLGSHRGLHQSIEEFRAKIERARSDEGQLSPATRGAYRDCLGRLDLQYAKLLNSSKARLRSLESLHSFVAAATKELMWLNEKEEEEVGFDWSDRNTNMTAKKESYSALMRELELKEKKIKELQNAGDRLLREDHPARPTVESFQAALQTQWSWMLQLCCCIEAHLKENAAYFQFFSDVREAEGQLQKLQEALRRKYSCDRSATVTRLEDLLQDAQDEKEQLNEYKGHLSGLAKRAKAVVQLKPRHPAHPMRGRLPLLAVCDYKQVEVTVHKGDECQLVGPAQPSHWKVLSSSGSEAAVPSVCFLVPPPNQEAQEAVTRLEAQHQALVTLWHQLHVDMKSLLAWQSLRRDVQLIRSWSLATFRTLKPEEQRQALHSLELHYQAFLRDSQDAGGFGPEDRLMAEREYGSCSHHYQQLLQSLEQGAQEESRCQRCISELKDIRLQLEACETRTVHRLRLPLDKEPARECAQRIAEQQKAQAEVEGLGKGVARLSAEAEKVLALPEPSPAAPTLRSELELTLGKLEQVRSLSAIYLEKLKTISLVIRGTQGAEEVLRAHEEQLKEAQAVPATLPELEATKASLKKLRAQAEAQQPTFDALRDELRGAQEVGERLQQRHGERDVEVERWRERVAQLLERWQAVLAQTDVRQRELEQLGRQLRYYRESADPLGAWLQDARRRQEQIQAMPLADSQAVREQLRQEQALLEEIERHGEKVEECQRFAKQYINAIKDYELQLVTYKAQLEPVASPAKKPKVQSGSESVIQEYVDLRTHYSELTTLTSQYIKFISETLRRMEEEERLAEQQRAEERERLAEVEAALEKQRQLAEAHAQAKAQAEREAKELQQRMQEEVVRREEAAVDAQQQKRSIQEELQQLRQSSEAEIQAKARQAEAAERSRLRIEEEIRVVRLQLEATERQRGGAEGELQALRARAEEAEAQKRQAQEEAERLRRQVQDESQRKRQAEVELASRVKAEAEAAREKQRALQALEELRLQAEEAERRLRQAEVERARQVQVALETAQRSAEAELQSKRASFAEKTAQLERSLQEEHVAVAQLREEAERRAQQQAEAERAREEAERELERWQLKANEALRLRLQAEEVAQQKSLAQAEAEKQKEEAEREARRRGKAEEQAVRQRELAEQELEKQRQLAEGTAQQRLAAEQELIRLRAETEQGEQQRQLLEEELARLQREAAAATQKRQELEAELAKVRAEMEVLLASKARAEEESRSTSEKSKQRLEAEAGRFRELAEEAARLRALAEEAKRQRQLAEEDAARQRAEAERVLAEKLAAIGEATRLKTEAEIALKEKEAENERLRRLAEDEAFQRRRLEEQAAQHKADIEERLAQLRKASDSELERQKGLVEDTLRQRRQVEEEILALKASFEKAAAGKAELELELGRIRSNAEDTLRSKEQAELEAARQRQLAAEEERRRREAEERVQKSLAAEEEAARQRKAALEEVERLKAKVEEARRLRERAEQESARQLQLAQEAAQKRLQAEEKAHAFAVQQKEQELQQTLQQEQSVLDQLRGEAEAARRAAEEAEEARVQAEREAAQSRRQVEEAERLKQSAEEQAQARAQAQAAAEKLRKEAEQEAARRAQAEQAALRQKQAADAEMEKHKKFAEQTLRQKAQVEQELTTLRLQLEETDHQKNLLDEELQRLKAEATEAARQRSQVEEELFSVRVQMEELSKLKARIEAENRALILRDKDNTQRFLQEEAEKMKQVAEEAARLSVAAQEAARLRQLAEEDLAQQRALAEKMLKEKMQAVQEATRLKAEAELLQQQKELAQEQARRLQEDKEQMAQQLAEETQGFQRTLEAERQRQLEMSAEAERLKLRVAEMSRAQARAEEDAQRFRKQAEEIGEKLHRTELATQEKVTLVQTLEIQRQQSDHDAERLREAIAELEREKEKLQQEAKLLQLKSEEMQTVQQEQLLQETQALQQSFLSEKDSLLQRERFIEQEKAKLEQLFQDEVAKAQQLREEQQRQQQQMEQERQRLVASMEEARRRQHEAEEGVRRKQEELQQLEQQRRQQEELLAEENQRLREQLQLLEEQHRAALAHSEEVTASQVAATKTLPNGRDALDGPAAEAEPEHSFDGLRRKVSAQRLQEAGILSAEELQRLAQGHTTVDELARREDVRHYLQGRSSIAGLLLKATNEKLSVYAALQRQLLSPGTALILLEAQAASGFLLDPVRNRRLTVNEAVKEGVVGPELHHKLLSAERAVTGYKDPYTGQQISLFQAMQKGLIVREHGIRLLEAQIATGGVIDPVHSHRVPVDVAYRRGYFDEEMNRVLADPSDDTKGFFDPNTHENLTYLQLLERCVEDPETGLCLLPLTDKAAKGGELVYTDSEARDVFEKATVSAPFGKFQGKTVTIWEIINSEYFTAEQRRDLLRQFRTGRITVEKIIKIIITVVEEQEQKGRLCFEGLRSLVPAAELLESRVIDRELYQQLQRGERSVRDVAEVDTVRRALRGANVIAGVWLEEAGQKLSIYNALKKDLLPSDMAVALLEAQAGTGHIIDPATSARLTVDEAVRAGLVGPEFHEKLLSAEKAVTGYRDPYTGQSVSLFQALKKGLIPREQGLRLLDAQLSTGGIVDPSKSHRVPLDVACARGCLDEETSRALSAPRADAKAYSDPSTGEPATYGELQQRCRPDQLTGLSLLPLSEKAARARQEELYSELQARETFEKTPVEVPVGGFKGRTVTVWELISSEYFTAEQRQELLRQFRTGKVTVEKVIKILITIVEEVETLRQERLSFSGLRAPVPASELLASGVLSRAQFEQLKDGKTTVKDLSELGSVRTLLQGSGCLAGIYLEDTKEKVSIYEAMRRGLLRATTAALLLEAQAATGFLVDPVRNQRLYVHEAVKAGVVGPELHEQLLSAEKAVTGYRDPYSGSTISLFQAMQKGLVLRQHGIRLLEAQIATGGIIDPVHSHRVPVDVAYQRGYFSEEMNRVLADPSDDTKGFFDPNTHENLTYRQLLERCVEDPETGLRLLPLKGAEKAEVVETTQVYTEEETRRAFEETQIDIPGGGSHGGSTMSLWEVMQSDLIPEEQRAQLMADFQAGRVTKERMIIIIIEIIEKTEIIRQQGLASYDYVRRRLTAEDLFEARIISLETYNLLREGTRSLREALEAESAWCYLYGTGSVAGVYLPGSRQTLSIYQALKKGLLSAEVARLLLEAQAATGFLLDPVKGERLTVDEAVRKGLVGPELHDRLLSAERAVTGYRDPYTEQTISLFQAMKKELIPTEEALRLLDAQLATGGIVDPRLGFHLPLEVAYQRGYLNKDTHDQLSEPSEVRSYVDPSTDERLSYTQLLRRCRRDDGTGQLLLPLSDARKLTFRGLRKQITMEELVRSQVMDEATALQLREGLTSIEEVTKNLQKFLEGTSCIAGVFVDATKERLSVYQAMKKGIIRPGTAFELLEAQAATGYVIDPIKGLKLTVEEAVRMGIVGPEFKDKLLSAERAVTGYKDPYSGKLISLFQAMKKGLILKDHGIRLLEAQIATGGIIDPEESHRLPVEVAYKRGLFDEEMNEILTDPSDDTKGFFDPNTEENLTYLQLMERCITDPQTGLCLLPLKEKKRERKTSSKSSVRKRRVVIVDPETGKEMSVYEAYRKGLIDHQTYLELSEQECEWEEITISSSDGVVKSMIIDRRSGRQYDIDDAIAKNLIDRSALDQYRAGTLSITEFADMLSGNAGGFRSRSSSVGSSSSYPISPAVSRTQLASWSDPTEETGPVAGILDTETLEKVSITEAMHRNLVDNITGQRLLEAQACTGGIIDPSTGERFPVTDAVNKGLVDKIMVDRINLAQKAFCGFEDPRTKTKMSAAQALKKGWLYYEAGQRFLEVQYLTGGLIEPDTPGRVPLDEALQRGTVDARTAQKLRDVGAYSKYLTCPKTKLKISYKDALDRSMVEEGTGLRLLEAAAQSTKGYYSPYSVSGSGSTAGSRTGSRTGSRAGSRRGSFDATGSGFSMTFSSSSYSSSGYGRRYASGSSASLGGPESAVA
# Chain of UniProt P01889 (P01889 whole entry, one chain of several): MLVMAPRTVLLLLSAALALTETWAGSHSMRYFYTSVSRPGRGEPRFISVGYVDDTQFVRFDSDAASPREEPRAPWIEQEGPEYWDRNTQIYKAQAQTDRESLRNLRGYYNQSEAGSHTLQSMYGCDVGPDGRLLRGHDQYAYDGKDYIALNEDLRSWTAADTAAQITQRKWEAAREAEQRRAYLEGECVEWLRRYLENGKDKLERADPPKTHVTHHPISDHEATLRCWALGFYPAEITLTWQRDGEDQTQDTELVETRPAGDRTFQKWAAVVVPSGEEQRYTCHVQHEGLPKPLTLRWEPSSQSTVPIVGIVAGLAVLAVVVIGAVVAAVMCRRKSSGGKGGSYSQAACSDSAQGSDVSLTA
# Chain of UniProt P18859 (P18859 whole entry): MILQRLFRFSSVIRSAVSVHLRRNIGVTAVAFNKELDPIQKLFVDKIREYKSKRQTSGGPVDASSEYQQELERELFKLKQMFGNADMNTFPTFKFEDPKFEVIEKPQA
row,Target,lysine labeling ratio R10:1
1,P30462 (lysine site: K267) (UniProt P01889),2.91 (inactive)
2,UniProt Q15149 (lysine site: K2078),2.58 (inactive)
3,PAICS (lysine site: K110) (UniProt P22234),3.11 (inactive)
4,FAT4 (lysine site: K2215) (UniProt Q6V0I7),3.48 (inactive)
5,CLSTN1 (lysine site: K322) (UniProt O94985),0.805 (active)
6,CSE1L (lysine site: K158) (UniProt P55060),3.34 (inactive)
7,TKT (lysine site: K59) (UniProt P29401),4.48 (inactive)
8,AHNAK (lysine site: K2993) (UniProt Q09666),1 (active)
9,IARS (lysine site: K382) (UniProt P41252),3.02 (inactive)
10,SEMA3C (lysine site: K547) (UniProt Q99985),2.69 (inactive)
11,NRP1 (lysine site: K538) (UniProt O14786),2.73 (inactive)
12,IARS (lysine site: K132) (UniProt P41252),1.68 (active)
13,UniProt P05787 (lysine site: K8),5.03 (inactive)
14,UniProt P60709 (lysine site: K18),4.98 (inactive)
15,DAG1 (lysine site: K500) (UniProt Q14118),4.65 (inactive)
16,RALA (lysine site: K159) (UniProt P11233),0.885 (active)
17,CLPTM1 (lysine site: K224) (UniProt O96005),1.69 (active)
18,UniProt Q8IWU5 (lysine site: K443),1.5 (active)
19,PCBP2 (lysine site: K322) (UniProt Q15366),4.37 (inactive)
20,FAT1 (lysine site: K101) (UniProt Q14517),2.6 (inactive)

row,Target,lysine labeling ratio R10:1
1,UniProt P18859 (lysine site: K105),3.04 (inactive)
2,KRT18 (lysine site: K118) (UniProt P05783),6.22 (inactive)
3,UniProt Q15149 (lysine site: K1833),2.22 (inactive)
4,FLNA (lysine site: K92) (UniProt P21333),5.97 (inactive)
5,XRCC6 (lysine site: K516) (UniProt P12956),0.712 (active)
6,SHMT2 (lysine site: K302) (UniProt P34897),2.59 (inactive)
7,SUB1 (lysine site: K39) (UniProt P53999),1.42 (active)
8,PLOD2 (lysine site: K358) (UniProt O00469),2.23 (inactive)
9,UniProt Q8WXD0 (lysine site: K130),1.74 (active)
10,UniProt P62826 (lysine site: K71),2.74 (inactive)
11,ECE1 (lysine site: K747) (UniProt P42892),4.05 (inactive)
12,ITGA6 (lysine site: K586) (UniProt P23229),12.8 (inactive)
13,ITGAV (lysine site: K581) (UniProt P06756),0.709 (active)
14,LTBR (lysine site: K48) (UniProt P36941),4.97 (inactive)
15,S100A6 (lysine site: K47) (UniProt P06703),6.34 (inactive)
16,DDX5 (lysine site: K375) (UniProt P17844),2.45 (inactive)
17,TFRC (lysine site: K585) (UniProt P02786),4.53 (inactive)
18,SPTAN1 (lysine site: K1334) (UniProt Q13813),3.63 (inactive)
19,CYB5R3 (lysine site: K164) (UniProt P00387),1.79 (active)
20,PAWR (lysine site: K227) (UniProt Q96IZ0),1.06 (active)
